The supplement of paper PMC12067093, “Discovery and optimisation of a covalent ligand for TRIM25 and its application to targeted protein ubiquitination” (Chemical Science, 2025)
About 21,000 targets were measured; listed, in parts, are those with the largest changes and a random draw of the rest.

Compound: CC1Cc2ccccc2N1C(=O)C1CCCN(C1)C(=O)CCl (mixture of isomers) [TRIM25 ligand 11 (diastereomer mixture)]
Assay: probe-labelled cysteine peptide fold change vs DMSO (competition) (log2 fold change); higher = less target engagement (more negative = stronger competition)
Settings: THP-1, incubation time: 4 h
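Further: competitive chemoproteomic profiling in live THP-1 cells with an iodoacetamide desthiobiotin (IA-DTB) probe, comparing probe-labelled peptide intensities in compound-treated cells against DMSO-treated controls.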

Chain of UniProt O43670 (O43670 whole entry, looked up): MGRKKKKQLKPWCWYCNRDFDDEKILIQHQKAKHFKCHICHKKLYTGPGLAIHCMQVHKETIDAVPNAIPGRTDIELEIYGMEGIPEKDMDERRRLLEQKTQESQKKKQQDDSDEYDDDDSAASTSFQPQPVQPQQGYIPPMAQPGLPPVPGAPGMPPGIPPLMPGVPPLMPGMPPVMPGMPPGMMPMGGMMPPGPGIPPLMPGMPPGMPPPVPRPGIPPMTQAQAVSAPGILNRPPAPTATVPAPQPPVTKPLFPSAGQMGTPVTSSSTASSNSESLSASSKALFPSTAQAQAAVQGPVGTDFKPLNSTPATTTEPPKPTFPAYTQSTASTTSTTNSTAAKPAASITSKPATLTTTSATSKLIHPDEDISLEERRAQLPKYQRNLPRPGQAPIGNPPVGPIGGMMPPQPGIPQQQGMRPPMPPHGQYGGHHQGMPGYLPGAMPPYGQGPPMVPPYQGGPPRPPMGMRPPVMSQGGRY
Chain of UniProt Q8IZH2 (Q8IZH2 whole entry, looked up): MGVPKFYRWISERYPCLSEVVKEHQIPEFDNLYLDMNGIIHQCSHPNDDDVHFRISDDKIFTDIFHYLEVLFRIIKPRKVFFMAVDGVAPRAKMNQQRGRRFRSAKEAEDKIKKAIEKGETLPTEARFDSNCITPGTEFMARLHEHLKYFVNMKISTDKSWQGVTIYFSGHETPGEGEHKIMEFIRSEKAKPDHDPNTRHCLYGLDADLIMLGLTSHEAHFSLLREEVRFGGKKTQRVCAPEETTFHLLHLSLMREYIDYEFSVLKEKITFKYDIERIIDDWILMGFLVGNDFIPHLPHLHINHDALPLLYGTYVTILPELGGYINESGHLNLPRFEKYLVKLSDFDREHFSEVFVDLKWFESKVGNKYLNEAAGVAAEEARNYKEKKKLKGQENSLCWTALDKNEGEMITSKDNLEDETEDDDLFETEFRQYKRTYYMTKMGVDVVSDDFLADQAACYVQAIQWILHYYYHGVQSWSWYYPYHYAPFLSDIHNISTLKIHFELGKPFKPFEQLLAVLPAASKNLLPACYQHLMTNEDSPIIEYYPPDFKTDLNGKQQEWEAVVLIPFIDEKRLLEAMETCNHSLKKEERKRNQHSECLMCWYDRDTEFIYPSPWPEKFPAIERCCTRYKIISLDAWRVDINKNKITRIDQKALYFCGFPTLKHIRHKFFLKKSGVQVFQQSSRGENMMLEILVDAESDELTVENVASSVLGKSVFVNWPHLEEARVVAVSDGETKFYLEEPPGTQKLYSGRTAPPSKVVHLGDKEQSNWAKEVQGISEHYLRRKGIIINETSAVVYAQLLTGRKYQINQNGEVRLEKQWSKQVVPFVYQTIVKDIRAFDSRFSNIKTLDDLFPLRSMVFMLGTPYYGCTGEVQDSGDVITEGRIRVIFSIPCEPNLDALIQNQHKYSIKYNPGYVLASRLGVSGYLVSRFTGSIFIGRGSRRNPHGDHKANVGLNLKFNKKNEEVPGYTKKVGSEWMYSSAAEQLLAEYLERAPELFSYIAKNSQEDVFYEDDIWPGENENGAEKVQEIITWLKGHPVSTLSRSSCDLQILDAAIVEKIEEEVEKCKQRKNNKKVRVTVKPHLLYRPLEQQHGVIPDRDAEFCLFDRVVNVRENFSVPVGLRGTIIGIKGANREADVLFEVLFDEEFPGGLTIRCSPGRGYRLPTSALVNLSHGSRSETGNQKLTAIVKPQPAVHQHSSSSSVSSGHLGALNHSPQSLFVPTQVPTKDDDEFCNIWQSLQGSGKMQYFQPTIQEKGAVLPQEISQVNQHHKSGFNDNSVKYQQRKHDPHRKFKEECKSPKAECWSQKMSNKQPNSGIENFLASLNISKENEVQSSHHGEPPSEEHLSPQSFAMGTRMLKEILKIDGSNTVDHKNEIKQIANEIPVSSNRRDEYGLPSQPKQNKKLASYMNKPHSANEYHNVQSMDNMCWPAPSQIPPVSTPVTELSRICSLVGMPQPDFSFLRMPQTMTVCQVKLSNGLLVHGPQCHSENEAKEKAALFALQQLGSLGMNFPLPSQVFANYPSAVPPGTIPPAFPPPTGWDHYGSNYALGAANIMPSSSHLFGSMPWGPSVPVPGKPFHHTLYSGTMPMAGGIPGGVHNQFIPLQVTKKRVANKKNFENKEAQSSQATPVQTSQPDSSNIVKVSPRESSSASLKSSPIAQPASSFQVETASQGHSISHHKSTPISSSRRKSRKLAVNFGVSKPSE
Chain of UniProt Q04917 (Q04917 whole entry, looked up): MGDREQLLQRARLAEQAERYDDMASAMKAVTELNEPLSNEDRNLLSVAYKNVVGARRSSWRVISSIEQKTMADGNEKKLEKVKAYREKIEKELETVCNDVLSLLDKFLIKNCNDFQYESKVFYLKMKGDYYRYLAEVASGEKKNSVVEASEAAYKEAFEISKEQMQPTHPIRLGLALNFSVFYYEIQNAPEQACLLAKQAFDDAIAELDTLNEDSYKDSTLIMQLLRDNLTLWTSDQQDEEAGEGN
Chain of UniProt Q9ULU4 (Q9ULU4 whole entry, looked up): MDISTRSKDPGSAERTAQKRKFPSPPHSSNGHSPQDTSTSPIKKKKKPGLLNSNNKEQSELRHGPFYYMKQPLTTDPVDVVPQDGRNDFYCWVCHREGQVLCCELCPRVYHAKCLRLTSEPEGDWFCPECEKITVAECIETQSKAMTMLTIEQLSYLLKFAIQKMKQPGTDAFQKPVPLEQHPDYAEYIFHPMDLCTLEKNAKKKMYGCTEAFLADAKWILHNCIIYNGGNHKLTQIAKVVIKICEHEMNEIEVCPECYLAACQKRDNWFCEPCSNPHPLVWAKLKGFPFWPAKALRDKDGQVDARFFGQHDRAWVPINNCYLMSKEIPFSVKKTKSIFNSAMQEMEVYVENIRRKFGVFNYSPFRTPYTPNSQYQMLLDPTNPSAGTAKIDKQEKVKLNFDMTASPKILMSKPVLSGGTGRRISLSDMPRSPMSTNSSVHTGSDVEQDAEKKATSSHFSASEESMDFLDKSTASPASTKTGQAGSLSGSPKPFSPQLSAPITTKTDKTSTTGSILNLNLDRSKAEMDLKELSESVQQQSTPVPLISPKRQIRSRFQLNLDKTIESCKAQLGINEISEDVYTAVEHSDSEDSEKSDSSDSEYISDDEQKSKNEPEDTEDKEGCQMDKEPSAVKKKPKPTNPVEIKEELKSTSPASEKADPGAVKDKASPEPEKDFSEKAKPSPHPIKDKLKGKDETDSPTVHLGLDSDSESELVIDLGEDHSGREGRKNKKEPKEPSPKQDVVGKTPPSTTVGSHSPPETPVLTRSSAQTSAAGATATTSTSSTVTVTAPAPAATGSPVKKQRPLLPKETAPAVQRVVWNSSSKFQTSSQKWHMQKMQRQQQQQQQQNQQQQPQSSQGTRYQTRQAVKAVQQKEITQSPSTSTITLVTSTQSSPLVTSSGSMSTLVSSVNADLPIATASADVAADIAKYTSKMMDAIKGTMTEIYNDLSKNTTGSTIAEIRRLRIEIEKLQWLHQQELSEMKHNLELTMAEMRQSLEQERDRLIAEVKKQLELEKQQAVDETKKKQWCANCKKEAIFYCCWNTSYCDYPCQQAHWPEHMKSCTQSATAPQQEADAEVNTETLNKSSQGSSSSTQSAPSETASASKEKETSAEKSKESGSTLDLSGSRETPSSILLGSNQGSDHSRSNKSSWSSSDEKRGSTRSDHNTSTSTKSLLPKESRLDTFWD
Chain of UniProt Q9NUD5 (Q9NUD5 whole entry, looked up): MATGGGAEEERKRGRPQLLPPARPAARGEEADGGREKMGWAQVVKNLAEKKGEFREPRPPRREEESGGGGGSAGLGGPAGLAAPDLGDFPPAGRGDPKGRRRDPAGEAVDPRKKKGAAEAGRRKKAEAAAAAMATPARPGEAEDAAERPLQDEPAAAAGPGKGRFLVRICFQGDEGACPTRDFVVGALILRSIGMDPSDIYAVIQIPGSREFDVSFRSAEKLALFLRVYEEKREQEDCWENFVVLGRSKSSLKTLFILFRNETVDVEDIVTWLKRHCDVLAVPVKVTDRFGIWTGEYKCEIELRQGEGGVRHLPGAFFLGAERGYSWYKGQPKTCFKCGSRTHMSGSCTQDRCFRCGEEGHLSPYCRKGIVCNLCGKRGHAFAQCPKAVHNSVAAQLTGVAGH
Chain of UniProt A6NFI3 (A6NFI3 whole entry, looked up): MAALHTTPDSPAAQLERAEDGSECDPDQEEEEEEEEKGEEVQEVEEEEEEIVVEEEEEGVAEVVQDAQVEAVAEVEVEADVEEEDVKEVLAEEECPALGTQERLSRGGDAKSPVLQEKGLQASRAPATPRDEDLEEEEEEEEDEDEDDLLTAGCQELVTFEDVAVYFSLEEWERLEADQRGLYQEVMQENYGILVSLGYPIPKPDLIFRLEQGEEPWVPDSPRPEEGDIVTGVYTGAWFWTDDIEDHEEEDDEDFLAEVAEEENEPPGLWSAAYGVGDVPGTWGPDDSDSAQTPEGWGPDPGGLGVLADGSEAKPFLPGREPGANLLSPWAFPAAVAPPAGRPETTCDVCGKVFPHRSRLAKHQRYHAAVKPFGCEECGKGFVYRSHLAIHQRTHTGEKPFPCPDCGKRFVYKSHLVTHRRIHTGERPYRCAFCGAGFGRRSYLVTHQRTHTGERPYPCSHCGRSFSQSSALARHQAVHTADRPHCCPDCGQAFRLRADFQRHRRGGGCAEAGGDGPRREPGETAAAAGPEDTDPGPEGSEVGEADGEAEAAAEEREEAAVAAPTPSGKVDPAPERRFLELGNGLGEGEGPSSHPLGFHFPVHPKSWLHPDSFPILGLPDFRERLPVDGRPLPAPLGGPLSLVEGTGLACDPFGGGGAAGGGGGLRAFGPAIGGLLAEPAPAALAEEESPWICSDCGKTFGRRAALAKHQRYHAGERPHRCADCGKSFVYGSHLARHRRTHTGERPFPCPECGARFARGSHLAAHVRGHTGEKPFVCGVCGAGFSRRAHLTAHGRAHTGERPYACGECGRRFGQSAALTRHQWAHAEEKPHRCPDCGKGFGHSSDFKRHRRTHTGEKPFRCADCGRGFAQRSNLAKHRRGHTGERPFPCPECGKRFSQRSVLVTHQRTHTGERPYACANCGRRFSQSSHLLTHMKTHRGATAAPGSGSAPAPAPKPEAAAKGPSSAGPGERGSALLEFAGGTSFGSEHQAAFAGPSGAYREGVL

Target	probe-labelled cysteine peptide fold change (10 µM)	probe-labelled cysteine peptide fold change (50 µM)
ZNF207_O43670_54_KLYTGPGLAIHCMQVHK (UniProt O43670)	-0.6	-0.388
ZCCHC3_Q9NUD5_238_REQEDCWENFVVLGR (UniProt Q9NUD5)	0.192	0.112
ZFYVE27_Q5T4F4_353_RYPTNNFGNCTGCSATFSVLK (UniProt Q5T4F4)	-0.247	-0.0647
ZW10_O43264_568_LAPILCDGTATFVDLVPGFR (UniProt O43264)	0.117	0.00333
XRN1_Q8IZH2_16_YPCLSEVVK (UniProt Q8IZH2)	0.0639	0.0149
ZNF280D_Q6N043_323_CFSCLK (UniProt Q6N043)	0.0838	0.233
ZMYND8_Q9ULU4_106_EGQVLCCELCPR (UniProt Q9ULU4)	0.247	0.0715
ZFAND1_Q8TCF1_64_LKTDQHTSYPCSFK (UniProt Q8TCF1)	-0.0624	-0.388
YES1_P07947_42_YRPENTPEPVSTSVSHYGAEPTTVSPCPSSSAK (UniProt P07947)	-0.0245	-0.239
XRN2_Q9H0D6_296_GKHDELADSLPCAEGEFIFLR (UniProt Q9H0D6)	0.0997	-0.0177
ZNF316_A6NFI3_861_CADCGR (UniProt A6NFI3)	0.139	0.163
ZNF417_Q8TAU3_56_DVMLENLALISSLGCWCGSK<|>ZNF587_Q96SQ5_56_DVMLENLALISSLGCWCGSK (UniProt Q96SQ5+Q8TAU3)	0.112	0.104
ZBTB7A_O95365_34_TQGLLCDVVILVEGR (UniProt O95365)	0.149	-0.0545
ZW10_O43264_588_LGTECFLAQMR (UniProt O43264)	0.647	0.508
XRN2_Q9H0D6_296_HDELADSLPCAEGEFIFLR (UniProt Q9H0D6)	0.409	-0.0107
ZNF691_Q5VV52_230_THLEPAPYICCECGK (UniProt Q5VV52)	-0.272	-0.8
ZNF687_Q8N1G0_576_CSLLLHAR (UniProt Q8N1G0)	0.101	0.0491
ZNFX1_Q9P2E3_1416_CGHVEGLLYGGLLVK (UniProt Q9P2E3)	-0.0464	-0.153
YES1_P07947_255_LTTVCPTVKPQTQGLAK (UniProt P07947)	-0.0129	-0.34
XRN2_Q9H0D6_736_FSLDEEAILPDQIVCSPVPMLR (UniProt Q9H0D6)	0.234	0.0197
ZNF710_Q8N1W2_91_ALEEPAEEEVLEVEAACEK (UniProt Q8N1W2)	0.158	-0.171
ZW10_O43264_650_LGIVWQDVLPVNIYCK (UniProt O43264)	0.0783	0.0695
YWHAH_Q04917_97_ELETVCNDVLSLLDK (UniProt Q04917)	-0.1	-0.178
